GLS inh: qHTS for Inhibitors of Glutaminase (GLS); Glutaminase kidney isoform, mitochondrial (Homo sapiens), O94925; GLS enzymatic activity, qHTS titration; Potency, µM (titrated, usually from 45.5 µM), for inactives: at the top dose activity change, negative = inhibition, hits mostly inhibitors; 410,000 tested, 0.21% active; also: % is scaled to controls: 0 for no effect and ±100 for the full control effect
Target sequence (O94925 whole entry, looked up, canonical isoform): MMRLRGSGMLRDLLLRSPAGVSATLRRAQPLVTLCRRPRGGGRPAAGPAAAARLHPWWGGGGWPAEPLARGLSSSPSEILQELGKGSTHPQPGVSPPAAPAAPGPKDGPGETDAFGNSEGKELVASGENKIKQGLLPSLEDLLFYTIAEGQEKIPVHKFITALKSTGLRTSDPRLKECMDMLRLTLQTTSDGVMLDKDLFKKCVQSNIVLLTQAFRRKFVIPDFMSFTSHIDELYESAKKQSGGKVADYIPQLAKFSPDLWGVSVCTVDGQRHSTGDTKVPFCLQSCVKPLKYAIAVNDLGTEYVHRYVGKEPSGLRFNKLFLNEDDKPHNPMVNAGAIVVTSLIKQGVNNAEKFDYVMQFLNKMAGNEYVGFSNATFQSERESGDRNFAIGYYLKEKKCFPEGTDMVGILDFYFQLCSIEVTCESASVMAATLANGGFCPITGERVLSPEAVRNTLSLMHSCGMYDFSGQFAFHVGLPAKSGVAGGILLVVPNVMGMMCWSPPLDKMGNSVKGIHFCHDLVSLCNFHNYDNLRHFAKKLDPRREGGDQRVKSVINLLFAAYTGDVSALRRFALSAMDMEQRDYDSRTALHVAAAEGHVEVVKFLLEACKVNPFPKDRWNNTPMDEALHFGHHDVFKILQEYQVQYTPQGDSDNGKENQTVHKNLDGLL
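hKGA in 45 mM KH2PO4 (pH 8.2), 0.02% Tween-20 with compound, then 1mM L-Glutamine (stock as added) plus glutamate oxidase/HRP/Amplex red coupling mix. Fluorescence read initially and after 30 min at RT; signal change reflects glutamate formation.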
Tb PFK inh-1: qHTS Assay to Find Inhibitors of T. brucei phosphofructokinase; ATP-dependent 6-phosphofructokinase (Trypanosoma brucei brucei), O15648; T. brucei PFK, ADP-Glo luminescence; Potency, µM (titrated, usually from 57.5 µM), inactives show at the highest dose activity, negative = inhibition, actives largely listed as inhibitors; 330,000 tested, 0.17% active; AID 485367, 2010;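 also: 0% = uninhibited 1x PFK enzyme wells and -100% = no-enzyme wells; nearly all actives have a fitted effect of over 60% in size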
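PFK 1.25 nM, F6P 0.5 mM, ATP 0.1 mM, 0.1 M TEA pH 8.0, 5 mM MgCl2, 0.01% Tween20, 0.1% BSA; 45 min RT. ADP-Glo readout. qHTS titration up to 57 uM; curves fitted, compounds curve-classed.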
p53 reactivator: qHTS assay for re-activators of p53 using a Luc reporter | H1299 p53-A138V BP100-luciferase reporter, luminescence, 24 h | Potency, µM (highest dose often 92.2 µM), without a hit: top-dose activity change, positive = activation, most hits filed as activators | 320,000 tested, 0.063% active; also: % of control where 0% means no effect; nearly all actives have a fitted effect of over 45% in size
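p53-null H1299 cells stably carrying temperature-sensitive p53-A138V and a BP100-luciferase reporter were pinned with compounds (4-point, 1:5 series) and held 24 hrs at 37 deg C. Luminescence was read 10 min after detection reagent.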
USP2a block: qHTS Assay for Inhibitors of Ubiquitin-specific Protease USP2a Using CHOP2 as the Reporter; Ubiquitin carboxyl-terminal hydrolase 2 (Homo sapiens), O75604; USP2 core, Ub-CHOP2 coupled fluorogenic reporter, 485/531; Potency, µM (doses to about 38.3 µM), without a hit: at the top dose activity change, negative = inhibition, most hits filed as inhibitors; 330,000 tested, 0.01% active;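 also: plate controls were DMSO wells for no effect and full inhibition by NEM control for full effect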
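Deubiquitinase activity read as fluorescence (485/531 nm) after Ub-CHOP2 cleavage activates the enterokinase reporter on its substrate; USP2 core 10nM, Ub-CHOP2 and substrate 25nM each, 30min compound preincubation then 60min RT; data normalized to NEM, curves fitted.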
Tb PFK KinaseGlo: Tb PFK orthogonal confirmatory assay using ATP depletion (Kinase-Glo Plus) as an alternative measure of Tb PFK activity: Hit Validation | shares compounds with Tb PFK inh-1 | Tb PFK enzyme, ATP depletion, Kinase-Glo Plus luminescence | Potency, µM (top dose mostly 57.5 µM), inactives show at the highest dose inhibition | 1,100 tested, 47% active; calls by dose curve; also: nearly all actives have a fitted effect of over 60% in size
Tb PFK inh-2: Inhibitors of T. brucei phosphofructokinase: Hit Validation; 1,100 tested, 41% active; purified T. brucei PFK, ADP-Glo luminescence, 45 min; AID 504637, 2011; shares compounds with Tb PFK inh-1; Potency, µM (doses to about 57.5 µM), without a hit: top-dose activity change, negative = inhibition, usual class: inhibitors;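 also: plate controls were full PFK enzyme control for no effect and no enzyme control for full effect; nearly all actives have a fitted effect of over 60% in size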
Numbers without * were called inactive; ? = inconclusive; . = not tested or not shown; [ ] = remark or other dose. This is a sample that favours compounds with a hit; in the whole collection about 0.39% have one here. Unless noted, calls follow the shape of the dose curve; as a rule, active = well fitted curve in the direction sought with a large enough effect; inconclusive = small, poorly fitted or top-dose-only effect, or another doubt; inactive = no such curve, though single readings can be large; an effect the other way counts as inactive or inconclusive. Potency is read from the fitted curve at half-maximal effect.

SMILES | GLS inh | Tb PFK inh-1 | p53 reactivator | USP2a block | Tb PFK KinaseGlo | Tb PFK inh-2
COC(=O)C1=C(c2ccc(OC)c(OC)c2)C[C@@H]2CC[C@H]1N2C(=O)NCCCOC(C)C | 2.1% | -0.2% | 20.0% | -0.4% | . | .
N#Cc1ccc2ccn(CC(=O)NCc3ccco3)c2c1 | 0.9% | 21.3µM* | -0.7% | 2.8% | 13.5µM* | 30.1µM*
O=C1NCN(c2ccccc2)C12CCN(C(c1cccc3ccccc13)c1nnnn1-c1ccc3c(c1)OCCO3)CC2 (stereo not given) | 5.3% | . | . | . | . | .
CCN(CC)S(=O)(=O)c1cc([N+](=O)[O-])ccc1NNC(=O)Nc1ccc(Cl)c(Cl)c1 | 1.9% | ? | 3.6% | -11.6% | 14.7% | -5.8%
CC(O)CN(CCN(CC(C)O)CC(C)O)CC(C)O (stereo not given) | 31.9% | . | . | . | . | .
CN1C(=O)NC(=O)/C(=C\c2ccc([N+](=O)[O-])o2)C1=O | 7.08µM* | 18.4% | 2.8% | 6.3% | . | .
CCN1CCN(c2ccc(NC(C)=O)cc2Cl)CC1 | 0.3% | 0.4% | -1.4% | -0.9% | . | .
CC(C)c1ccc(OCC(=O)N2CCN(CCc3ccncc3)CC2)cc1 | 10.9% | . | . | . | . | .
NNC(=O)CNc1cccc(Cl)c1 | 18.9% | 12µM* | -1.8% | 9.9% | 23.9µM* | 26.9µM*
CS(=O)(=O)NNC(=O)C1Cc2c(ccc3ccccc23)O1 (stereo not given) | 14.0% | ? | -0.5% | 5.8% | -28.4% | ?
CS(=O)(=O)N1CCN(Cc2ccc([N+](=O)[O-])cc2)CC1 | -13.9% | ? | 2.7% | 2.2% | ? | ?
CS(=O)(=O)NNC(=O)c1cc2cc3ccccc3nc2s1 | -6.7% | ? | -1.4% | 1.6% | -22.5% | 20.9%
S=c1[nH]nc(Cn2c(-c3ccccn3)nc3ccccc32)n1-c1ccc2c(c1)OCCO2 | ? | -0.5% | 12.7% | -1.2% | . | .
O=C(OCC(=O)c1ccc([N+](=O)[O-])cc1)/C(=C/c1ccc(Cl)cc1)NC(=O)c1ccccc1 | -2.0% | -4.3% | 5.4% | -1.0% | . | .
CCCN(CCC)c1c([N+](=O)[O-])cc(S(N)(=O)=O)cc1[N+](=O)[O-] | -1.7%[99.4 µM] | . | . | . | . | .
CC(C)CN1Cc2cc(-c3cccc(F)c3)ccc2-n2nncc2C1 | 16.3% | . | . | . | . | .
CC1=NN(CCC#N)C(=O)/C1=C/c1ccc(N(C)C)cc1 | -34.0% | 21.3µM* | 0.5% | 2.5% | 10.7µM* | 26.9µM*
COC(=O)C1=C(c2ccc(C(C)=O)cc2)C[C@@H]2CC[C@H]1N2C(=O)NC(C)C | 2.1% | 4.4% | -12.7% | 1.0% | . | .
CN1CCN=C(c2ccccc2)c2cc(Cl)ccc21 | -2.9% | . | . | . | . | .
OCC[n+]1c2ccccc2nc2ccc(N3CCOCC3)cc21 | -22.9% | ? | -13.8% | -14.6% | 1.2% | -1.9%
O=c1c2c([N+](=O)[O-])cc([N+](=O)[O-])cc2sn1Cc1ccccc1 | 1.78µM* | 2.69µM* | -16.0% | 1.9% | ? | 21.3µM*
O=C(O)c1ccccc1-c1ccc(C=C2C(=O)N(c3ccccc3)C(=S)N(c3ccccc3)C2=O)o1 | 8.91µM* | 0.3% | . | 2.1% | . | .
O=C(Cc1ccccc1)N1CCN(Cc2ccc([N+](=O)[O-])cc2)CC1 | 1.5% | -10.9% | 11.1% | 4.2% | . | .
CN(C)CCc1c[nH]c2ccccc12 | 9.9%[147 µM] | . | . | . | . | .
O=c1c2ccccc2nc(/C=C\c2cccc(Br)c2)n1-c1ccc(O)cc1 | 0.0% | . | . | . | . | .
SMILES | GLS inh | Tb PFK inh-1 | p53 reactivator | USP2a block | Tb PFK KinaseGlo | Tb PFK inh-2
COc1ccc(OCC(=O)N2CCN(Cc3cccc(OC)c3OC)CC2)cc1 | 2.0% | . | . | . | . | .
C=CC#CC[N+]1(CC#Cc2ccccc2)CCOCC1 | -23.0% | ? | -1.2% | ? | -29.1% | ?
CC(C)[C@@H]1NC(=O)c2cc([N+](=O)[O-])cc(I)c2NCCCC[C@@H](C(=O)NC(CC(=O)O)C(N)=O)NC(=O)[C@H](CO)NC1=O (stereo not given in full) | . | ? | -1.2% | 2.6% | . | .
CCN(CCNc1ccc([N+](=O)[O-])c2cccnc12)S(=O)(=O)c1ccc(Cl)cc1 | 8.9% | -11.2% | -0.8% | 0.6% | . | .
CC[C@@H](O)C(C[C@@H](C)N(C)C)(c1ccccc1)c1ccccc1 | 12.8%[99.4 µM] | . | . | . | . | .
O=C1NC(=O)N(c2ccccc2)C(=O)/C1=C\c1ccc([N+](=O)[O-])s1 | ? | ? | -11.4% | 1.3% | . | .
O=C(NNc1ccc([N+](=O)[O-])cc1)Nc1ccccc1 | 14.2% | ? | . | -1.7% | 19µM* | ?
COc1ccc(OC)c(N2C(=O)NC(=O)/C(=C\c3ccc([N+](=O)[O-])s3)C2=O)c1 | 10µM* | ? | -2.3% | -17.2% | . | .
CCOC(=O)[C@]12Cc3ccc4ccccc4c3[C@H]1N(Cc1ccccc1)C(=O)c1ccccc12 | -6.2% | . | . | . | . | .
O=C(NCCc1ccc(F)cc1)Nc1ccc([N+](=O)[O-])cc1 | -2.5% | ? | -5.8% | 2.8% | ? | ?
COc1cccc(-c2nnc3n(Cc4ccccc4Cl)c(=O)c4ccccc4n23)c1O | 38.0% | . | . | . | . | .
Nc1c(C(=O)Nc2ccc(Br)cc2F)sc2nc3c(cc12)N1CCC3CC1 | 8.1% | . | . | . | . | .
CC(C)(C)c1ccc(C(=O)NC(=S)Nn2cnnc2)cc1 | 15.2% | 0.7% | ? | 1.4% | . | .
Cn1c(Oc2ccccc2NCc2cc(Br)ccc2O)cc(=O)n(C)c1=O | 17.6% | ? | -12.3% | -1.4% | 19µM* | 13.5µM*
O=C(Nc1ccc2c(c1)OCO2)c1cccn(Cc2ccc(F)cc2)c1=O | -8.0% | . | . | . | . | .
COc1ccccc1N1CCN(C(=O)C(C)CS(=O)(=O)c2ccc3c(c2)NC(=O)CS3)CC1 (stereo not given) | -4.4% | 23.9µM* | 1.3% | 2.2% | 6.01µM* | ?
COc1ccc(OC(=O)Nc2ccccc2)cc1 | 11.6% | -3.6% | ? | 2.7% | . | .
Cc1c(-c2ccc(Cl)cc2)oc(=O)c2c(N)n(-c3ccccc3)nc12 | ? | ? | 4.9% | 0.9% | ? | ?
O=C1NC(=O)N(Cc2ccc(F)cc2)C(=O)/C1=C\C=C\c1ccco1 | 0.0% | ? | -13.2% | 15.0% | . | .
CCOC(=O)[C@]12Cc3cc(C)ccc3[C@H]1N(C)C(=O)c1cc(OC)ccc12 | -16.8% | . | . | . | . | .

Source: PubChem BioAssay (National Center for Advancing Translational Sciences (NCATS))
